Source: PubChem BioAssay AID894 (National Center for Advancing Translational Sciences (NCATS), 2007)
“And” between values parts separate entries of the source, which are not always exact repeats. Identical values can stand only once. The whole screen tested about 150,000 compounds, of which about 6,500 (4.3%) were called active. About 12% were inconclusive and are not listed. The sample holds actives, similar compounds and a random draw of the others, so the mix is not that of the screen. The call rests on the fitted dose curve; in most records, active means well fitted inhibition curve with a large enough effect (not every such curve was filed as active); inconclusive means small, poorly fitted or top-dose-only effect, or another doubt; inactive means no such curve, though single readings can be large or run the other way.

Biological target: 15-hydroxyprostaglandin dehydrogenase [NAD(+)] (Homo sapiens) (UniProt P15428)
Assay: qHTS Assay for Inhibitors of HPGD (15-Hydroxyprostaglandin Dehydrogenase)
Conditions: purified HPGD, NADH fluorescence kinetic, PGE2 substrate; activity change, negative = inhibition: hits give low values
Description: Human 15-Hydroxyprostaglandin dehydrogenase (HPGD) catalyzes the inactivation of prostaglandin E2, and plays a major role in cancer biology by antagonizing the oncogenic potential of cyclooxygenase type 2 (COX2). Assays are available, based on absorbance/fluorescence increase of NADH with the substrate 15-OH prostaglandin E2. References 1. Myung SJ, Rerko RM, Yan M, Platzer P, Guda K, Dotson A, Lawrence E, Dannenberg AJ, Lovgren AK, Luo G, Pretlow TP, Newman RA, Willis J, Dawson D, Markowitz SD. 15-Hydroxyprostaglandin dehydrogenase is an in vivo suppressor of colon tumorigenesis. […] 2. Yan M, Rerko RM, Platzer P, Dawson D, Willis J, Tong M, Lawrence E, Lutterbaugh J, Lu S, Willson JK, Luo G, Hensold J, Tai HH, Wilson K, Markowitz SD. 15-Hydroxyprostaglandin dehydrogenase, a COX-2 oncogene antagonist, is a TGF-beta-induced suppressor of human gastrointestinal cancers. Proc Natl Acad Sci U S A. 2004 Dec 14;101(50):17468-73. 3. Yang L, Amann JM, Kikuchi T, Porta R, Guix M, Gonzalez A, Park KH, Billheimer D, Arteaga CL, Tai HH, Dubois R, Carbone DP, Johnson DH. Inhibition of Epidermal Growth Factor Receptor Signaling Elevates 15-Hydroxyprostaglandin Dehydrogenase in Non-Small-Cell Lung Cancer. Cancer Res. 2007 Jun 15;67(12):5587-5593. Inhibition of HPGD activity was screened by utilizing prostaglandin as an electron donor and NAD+ as an electron acceptor/cofactor. An increase in the fluorescence intensity due to conversion of NAD+ to NADH was used to measure the enzyme activity. NIH Chemical Genomics Center [NCGC] Structural Genomics Consortium [SGC]
Buffer: 50 mM Tris-HCl, 0.01% Tween 20, pH 8. Enzyme Buffer: 50 mM Tris-HCl, 0.5 mM NAD+ and 0.01% Tween 20, pH 8. Reagents/Controls: Buffer in columns 3 and 4 as negative control (no enzyme). Substrate/cofactor solution: 1 mM NAD+ and 30 uM prostaglandin (Sigma, prostaglandin E2, # P5640) final concentrations dispensed throughout the plate. Enzyme: 20 nM HPGD final concentration in columns 1, 2, 5-48. Column 1 and 2 is neutral (100% activity). A titration of control inhibitor GW5074 (G6416 Sigma-Aldrich, St. Louis, MO) top concentration 10 mM in DMSO, then 1:2 dilution for a total of 16 concentrations in duplicate) was pin-transferred into column 2. Assay Steps: Three uL of enzyme were dispensed to 1536-well Greiner black solid bottom plates. Compounds and control inhibitor (23 nL) were transferred via Kalypsys PinTool. The plates were incubated for 15 min at room temperature, and then 1 uL of substrate/cofactor solution was added to start the reaction. The plates were immediately transferred to and read 5 times every 30 seconds on ViewLux High-throughput CCD imager (Perkin-Elmer) using 360 nm excitation and 450 nm emission fluorescence protocol. The fluorescence intensity difference between the last and the first time points was used to compute reaction progress.
On the % scale 0 is the no-effect control and ±100 the full control effect; potency means the concentration at half of the fitted maximal effect.

Chain of 15-hydroxyprostaglandin dehydrogenase [NAD(+)] (Homo sapiens) (P15428 whole entry, looked up): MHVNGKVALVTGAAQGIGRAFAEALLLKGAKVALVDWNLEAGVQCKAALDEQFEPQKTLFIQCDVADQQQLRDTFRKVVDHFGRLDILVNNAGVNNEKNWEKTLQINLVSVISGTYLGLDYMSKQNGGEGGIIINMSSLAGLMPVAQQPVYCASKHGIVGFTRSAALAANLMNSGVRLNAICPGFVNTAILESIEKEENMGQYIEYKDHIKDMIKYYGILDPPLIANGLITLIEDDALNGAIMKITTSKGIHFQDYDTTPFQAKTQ

Activity change, negative = inhibition, inactive:
O=C(CSc1ccc2nnc(-c3ccccc3)n2n1)N1CCCc2ccccc21 -22.3%, COCCCN(C(=S)Nc1c(C)cc(C)cc1C)C(C)c1ccncc1 (stereo not drawn) -0.352%, CS(=O)(=O)N(Cc1ccc(Cl)cc1)c1ccc(C(=O)NCCSCc2ccco2)cc1 -4.85%, Cc1ccccc1CN1CCN(C(=O)c2cccc(F)c2)CC1 2.95%, CCOC(=O)C(C)Sc1nnc(CSc2nc3nc(C)cc(C)n3n2)o1 (stereo not drawn) -7.77%, Cc1ccc(NN=C2C(=O)OC(C)(C)OC2=O)c(C)c1 -9.59%, O=C(Cc1cccs1)Nc1cccc(-c2nc3ccccc3[nH]2)c1 -8.46%, Cc1ccccc1Cn1nc(C)c(NC(=O)C(F)(F)F)c1C 0.212%, CCCCN1C(=O)CCC(C(=O)O)C1c1ccc(OC)cc1 (stereo not drawn) -3.29%, CC(C)CC(=O)NC(=S)Nc1cc(C(=O)O)ccc1Cl -13.5%, CN(Cc1ccccc1)c1nc2c(c(=O)[nH]c(=O)n2C)n1CCSc1nc2ccccc2[nH]1 -9.14%, O=C(NC1CCCC1)C(NS(=O)(=O)c1ccc(Br)s1)c1ccccc1 (stereo not drawn) -1.61%, N#CC1=C(SCc2ccc(C#N)cc2)N=C(N)C(c2nc(-c3ccccc3)cs2)C12CCCCC2 (stereo not drawn) -15.3%, COc1ccc(S(=O)(=O)NC(C)C)cc1C(=O)NC1CCCCC1 -17.6%, C=CCNCCCCOc1ccccc1 -5.77%, CONc1nc2nonc2nc1NOC -6.28%, CCNc1nc(-c2cc3ccccc3o2)cs1 -4.63%, COc1ccc(-c2cc(C(=O)NCc3ccco3)no2)cc1OC -10.4%, Cc1ccc(Cc2c(C)nc3nc(SCC(=O)NCCN4CCOCC4)nn3c2C)cc1 -11.4%, Cc1c(Cl)cccc1NC(=S)NCc1ccc2c(c1)OCO2 -5.45%, O=C(CN1C(=O)/C(=C\c2ccc(C(F)(F)F)cc2)Sc2ccccc21)NCc1ccco1 33.1%, Cc1nn(CC(=O)Nc2nc3ccccc3s2)c(C)c1[N+](=O)[O-] -4.84%, CCOc1ccc2cc(C#N)c(SCC(=O)OC)nc2c1 -15%, Cc1ccc(N(Cc2cc3ccccc3[nH]c2=O)C(=O)c2cccs2)cc1 -11%, CSc1ccccc1C(=O)Nc1cccc(C(C)=O)c1 -4.99%, COC(=O)C(C(=O)OC)C1c2ccccc2C=C(C2CC2)N1C(=O)OC (stereo not drawn) -11% and -4.45%, CCN(CC)C(=O)CSc1nc2ccccc2o1 -23.4%, COC(=O)/C(=C1\Oc2ccc(C(C)(C)C)cc2S1)C(F)(F)F -12.2%, Cc1cc(=O)[nH]c(SCc2cccc(F)c2)n1 -22.9%, Cc1ccc(-c2cc(=O)c3ccc(Cl)cc3[nH]2)cc1 -2.76%, Cc1ccc(-n2[nH]c(C)c(/C=N/NC(=O)c3cccc([N+](=O)[O-])c3)c2=O)cc1C -25.4%, CC(=O)c1cc(-c2ccccc2)n(CCC(=O)NC2CCCCCC2)c1C -4.2%, COc1ccc(O)c(C(=O)c2cnc3onc(C(C)C)c3c2)c1 -14.6%, CCOC(=O)c1c(C)[nH]c(=S)c(C#N)c1-c1ccccc1 -27.3%, Cc1c(/C=N/N2C(=O)C3C4C=CC(C4)C3C2=O)c2ccccc2n1C (stereo not drawn) -1.58%, COc1ccc(CC(=O)Nc2cc(S(=O)(=O)N3CCCCC3)ccc2N2CCN(C)CC2)cc1 -7.18%, C/C(=N/NC(=O)CSc1ccccn1)c1ccc([N+](=O)[O-])cc1 -12.7%, COc1cccc(C(=O)NNC(=O)c2ccccc2Br)c1 -0.052%, O=S(=O)(NCC1CCCO1)c1cnc(Cl)c(Cl)c1 (stereo not drawn) -16.1%, Cc1ccc(OCC(=O)OC(C)CN(C)Cc2ccccc2)cc1 (stereo not drawn) -13.4%, COc1ccc(C(=O)Nc2nc(-c3ccc(OC)cc3)c(-c3ccc([N+](=O)[O-])cc3)s2)cc1 -12.2%, CCCNC(=O)c1ccc(Cl)c(Cl)c1 -21.6%, C=CCOc1c(Br)cc(/C=N\n2nnnc2N)cc1OC -12.6%, COc1ccccc1-c1nnc(NC(=O)c2cccc(N3C(=O)CCC3=O)c2)o1 -9.42%, Cc1ccccc1CN(c1ccc(C(=O)NCC2CCCO2)cc1)S(C)(=O)=O (stereo not drawn) -4.02%, CC(=O)Nc1cccc(/C(C)=N/NC(=O)c2c(-c3ccccc3Cl)noc2C)c1 -6.16%

Potency, active:
CCn1ncc(CNC(=O)C2(C)CC2(Br)Br)c1C (stereo not drawn) 14.1 µM, Oc1cc2c(cc1O)CN(C(=S)NCCc1ccc(Cl)cc1)CCC2 14.1 µM, CCOc1ccccc1/C=c1\sc2nc(-c3ccco3)nn2c1=O 17.8 µM, CCc1nnc(NS(=O)(=O)c2ccc(N=Cc3c(C)[nH]n(-c4ccc(C)cc4)c3=O)cc2)s1 25.1 µM, N#CC1=C(SCc2ccccc2)NC(=O)C(C#N)C12CCCC2 (stereo not drawn) 17.8 µM, O=C(NC1CC1)c1ccc2c(c1)NC(=O)c1ccccc1S2 20 µM, CCOc1ccc(-c2n[nH]c(=S)n2/N=C/c2cc3c(cc2[N+](=O)[O-])OCO3)cc1 3.55 µM, Cc1ccc(C(=O)N/N=C/c2sc(=O)n(Cc3cccc(C(=O)O)c3)c2Cl)cc1 28.2 µM, Cc1ccccc1-n1nc(C)c2cc(C(=O)NC3CC3)sc21 22.4 µM, c1ccc(-c2nnc3n2NC(c2ccc4c(c2)OCO4)S3)cc1 (stereo not drawn) 14.1 µM, CCSc1ccccc1C(=O)NCc1ccc(OC)cc1 2.51 µM, COc1cc(OC)cc(C(=O)NCCSCc2ccco2)c1 20 µM
